Screens as filed in PubChem BioAssay.
Mtb BioA inh: inhibitors of Mycobacterium tuberculosis BioA enzyme | purified M. tuberculosis BioA enzyme, plate reader | 0.096% of 360,000 active | inhibition, % at 9.99 µM; in the data active = inhibition above about 40%
BH1578 lux ind: inducers of Vibrio cholerae quorum light production without autoinducers; activation, % at 18.7 µM; V. cholerae BH1578 lux reporter, luminescence, 6 h; 0.16% of 350,000 active; in the data active = activation mostly above about 9.7%, no sharp cut-off
TcdB GH inh: blocks C. difficile toxin B glycohydrolase activity. inhibition, % at 9.99 µM. 0.24% of 350,000 active. AID 652162. P18177. TcdB glycohydrolase enzymatic assay, plate reader; in the data active = inhibition above about 10%
VHR inh abs: DUSP3 (human) phosphatase inhibition; 0.52% of 290,000 active; inhibition, % at 13.3 µM; AID 1654; P51452; recombinant VHR phosphatase, pNPP absorbance; in the data active = inhibition above about 50%
Target sequence (P51452 whole entry, looked up): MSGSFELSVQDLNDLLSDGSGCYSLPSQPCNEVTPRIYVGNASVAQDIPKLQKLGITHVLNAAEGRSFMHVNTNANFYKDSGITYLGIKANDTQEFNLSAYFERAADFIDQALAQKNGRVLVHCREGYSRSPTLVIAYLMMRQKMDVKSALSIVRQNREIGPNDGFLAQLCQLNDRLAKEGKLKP
Yp Topo-I inh: blocks Yersinia pestis topoisomerase I activity | Y. pestis Topo-I cleavage product accumulation, plate reader | activity, % at 10 µM | 0.064% of 360,000 active | AID 504884; in the data active = activity above about 50%, passing the limit was not always enough
Active calls of the source: *; i = inactive; / = no result shown. Only some compounds are listed: those with a hit (about 0.73% of all), similar ones and a draw of the others.

SMILES | Mtb BioA inh | BH1578 lux ind | TcdB GH inh | VHR inh abs | Yp Topo-I inh
COc1cccc(CN2CCN(C(=O)C3CCC(=O)N(C4CCCC4)C3)CC2)c1 (stereo not drawn) | -1.2 | 0.0 | 0.9 | 51.2* | -7.6
CC(OC(=O)c1nn(C(C)C)c(=O)c2ccccc12)C(=O)Nc1ncc(Cl)cc1Cl (stereo not drawn) | -1.1 | -0.2 | 1.0 | 59.9* | 10.6
Cc1ccc(CSC2=Nc3ccccc3C3=NC(=O)CN23)cc1 | / | i | 0.8 | 13.6 | 157.1*
CO[C@@H]1CN(C)C(=O)c2ccc(NS(C)(=O)=O)cc2OC[C@@H](C)N(C(=O)NC(C)C)C[C@H]1C | -0.8 | / | -1.3 | / | /
Cc1ccnc(N2C(=O)c3ccccc3C2=O)c1 | 1.8 | i | 14.7* | 27.4 | 5.7
CCOC(=O)/C(C#N)=C/c1ccc(-c2ccsc2C(=O)OC)o1 | -2.7 | -0.3 | / | 52.7* | 8.4
COc1ccc(N2CC(C(=O)N[C@@H](C)C(=O)NC3CCCCC3)CC2=O)cc1 (stereo partly drawn) | -3.7 | -0.4 | -3.2 | 9.1 | -1.2
CC1CN(c2ncnc3c2oc2ccccc23)CC(C)O1 (stereo not drawn) | -2.3 | -3.4 | / | -8.2 | -3.2
COc1ccc(-c2ccc3c(c2)[C@@H]2[C@@H](CCN2C(=O)C2CC2)[C@H](CO)N3C)cc1 | -2.2 | / | 13.0* | / | /
Cc1ccc(NS(=O)(=O)c2ccc(Cl)c(N=Nc3c(O)[nH]c(=O)[nH]c3=O)c2)cc1Cl | 2.7 | -1.9 | 0.2 | / | -3.1
C[C@H]1CN([C@@H](C)CO)C(=O)c2cc(NC(=O)NC3CCCCC3)ccc2O[C@@H]1CN(C)S(=O)(=O)c1ccccc1 | 4.3 | / | -0.8 | / | /
O=C(OCc1ccccc1)N1CCC2CC1c1c(Cl)cccc12 (stereo not drawn) | 1.8 | 1.4 | 0.7 | / | 58.6*
C[C@H]1O[C@H]1P(=O)(O)O | 0.4 | 29.2* | 0.1 | 0.9 | 11.8
Cc1ccc(C(=O)NCCc2cccc(Cl)c2)cc1[N+](=O)[O-] | / | -0.7 | -0.7 | 2.3 | 11.6
CCCCC(CC)COC(=O)c1ccccc1C(=O)OCC(CC)CCCC (stereo not drawn) | -0.4 | -0.7 | 0.6 | / | 60.8*
Cc1cc(C)cc(N2C(=O)NC(=O)/C(=C\c3cccn3-c3ccccc3)C2=O)c1 | / | -0.3 | / | 1.9 | 53.2*
Cc1ccc(Cn2c(SCC(=O)N3CC(=O)Nc4ccccc43)nc3ccccc3c2=O)cc1 | / | -0.4 | -0.4 | -26.7 | 37.2
COc1cccc(S(=O)(=O)N[C@@H]2CC[C@H](CCNC(=O)Nc3cc(F)ccc3F)O[C@H]2CO)c1 | 3.0 | / | -7.2 | / | /
COCC(=O)N1CC[C@H]2[C@@H]1c1cc(-c3ccc(OC)cc3)ccc1N(C)[C@H]2CO | 9.3 | / | 14.0* | / | /
CC1(C)NC(=O)N(CCCCOc2ccc3ccccc3c2Cl)C1=O | 0.2 | -1.9 | / | -4.6 | 9.9
COc1ccc(NC(=O)c2ccc(N3C(=O)C4CC=C(Cl)CC4C3=O)cc2)cc1 (stereo not drawn) | -4.1 | -0.7 | -2.9 | 55.5* | -7.3
CN(C)CCNc1oc(-c2cccc(Cl)c2)nc1C#N | -1.5 | i | / | 51.2* | -8.2
Fc1ccc(/C=C\c2nccc3c2[nH]c2ccccc23)cc1 | 1.3 | i | 11.5* | 21.5 | -16.6
CC=Cc1ccc2n(c1=O)C[C@@H]1[C@@H](CO)[C@H](C(=O)NC3CCC3)[C@H]2N1C(=O)c1ccccn1 (mixture of isomers) | 0.9 | / | 0.6 | / | /
CNc1ncnc2sc(-c3ccccc3)cc12 | 1.1 | 1.1 | 0.7 | 51.9* | 4.4
SMILES | Mtb BioA inh | BH1578 lux ind | TcdB GH inh | VHR inh abs | Yp Topo-I inh
O=C(NCCc1cccc(Cl)c1)c1ccc(Cl)c([N+](=O)[O-])c1 | / | -0.2 | 10.6* | 27.0 | -1.1
CCCCC(CC)C(=O)Nc1ccc(C)c(O)c1 (stereo not drawn) | / | -0.1 | 0.3 | 53.0* | -0.8
CCOc1ccc(CN2CCNC(=O)C2CC(=O)NCc2ccccn2)cc1 (stereo not drawn) | / | -3.3 | 0.9 | 53.6* | 2.6
CC(C)n1nc(C(=O)Oc2cc(Cl)ccc2Cl)c2ccccc2c1=O | 2.0 | -0.7 | / | -9.6 | 31.9
O=S(=O)(/N=C/c1c(O)ccc2ccccc12)c1ccccc1 | -1.9 | -0.3 | 0.4 | 53.9* | -1.8
CCN(CC)CC(=O)Nc1cc(N(C)C)nc2ccccc12 | -0.1 | i | 3.9 | -2.5 | 0.0
Cc1ccc(CC(=O)Nc2nccs2)cc1C | -4.7 | -0.3 | 0.2 | 57.6* | -3.3
CCCCN(C)C(=O)C1CCN(CCCc2ccccc2)CC1 | -0.1 | -0.2 | -0.8 | 15.9 | 24.5
O=S(=O)(c1ccc2ccccc2c1)N1CCN(Cc2cccc(OCCO)c2)CC1 | 1.3 | / | -0.1 | / | /
COc1ccc(/C=C2\SC(=S)N(CCC(=O)Nc3ccc(C(=O)O)cc3)C2=O)cc1OC | -1.9 | -8.3 | / | 56.9* | -0.6
COc1ccc(C(=O)Nc2ccc(OCC(=O)N3CCOCC3)cc2)c(OC)c1OC | -5.9 | -0.1 | 0.9 | 56.7* | 0.2
CCOC(=O)Nc1ccc2c(c1)N(C(=O)CCN(CC)CC)c1ccccc1CC2 | 0.9 | -0.8 | 2.1 | 50.2* | 5.3
N#CCc1ccc(C(=O)c2ccccc2F)s1 | -0.2 | 25.0* | / | 5.4 | -4.7
CC(C)C(=O)Nc1nnc(CCN2CCOCC2)s1 | -0.4 | -0.2 | / | 51.2* | -6.8
COc1cc(/C=C/C(=O)OCC(=O)N(C)Cc2ccccc2)cc(OC)c1OC | 3.3 | -1.8 | -0.4 | / | 33.2
CC(C)(C)c1ccc(OCC(O)CN(CCO)CC(O)Cn2ccc3ccccc32)cc1 (stereo not drawn) | / | -0.3 | 1.0 | 11.9 | 30.4
O=c1c([N+](=O)[O-])cccn1Cc1ccccc1Cl | -0.3 | -0.3 | 0.5 | 29.0 | -14.8
O=C(N/N=C/c1ccc(O)cc1)c1csc2ccccc12 | -0.2 | 17.9* | / | 16.5 | -5.4
O=C1N=c2ccccc2=C1c1sc(=S)n(-c2ccc(O)cc2)c1O | -1.2 | -0.5 | 1.6 | 9.6 | -31.9
COc1ccc(C(=O)NC(C)c2nnc(SCC(=O)NC3CCCC3)n2C)cc1 (stereo not drawn) | -0.3 | -0.3 | 0.5 | 52.9* | 5.6
COc1ccc(NC(=O)Nc2ccc3c(c2)CC(=O)N([C@H](C)CO)C[C@H](C)[C@@H](CN(C)S(=O)(=O)c2cccs2)O3)cc1 | 0.4 | / | -0.4 | / | /
CNC(=O)C[C@H]1CC[C@@H]2[C@H](COc3ccc(NS(=O)(=O)c4ccccc4C)cc3C(=O)N2C)O1 | -1.7 | / | 12.4* | / | /
C[C@@H]1CN([C@H](C)CO)C(=O)c2cccc(NC(=O)Nc3ccccc3)c2O[C@@H]1CN(C)C | -0.1 | / | 0.1 | / | /
Cn1c(C(=O)N2CCC(C(=O)N3CCN(Cc4ccc5c(c4)OCO5)CC3)CC2)cc2sccc21 | -1.4 | -0.4 | 0.6 | 15.1 | 30.5
CCc1[nH]nc(C(=O)N2CCCC(C(=O)c3cccc(OC(C)C)c3)C2)c1C (stereo not drawn) | 0.6 | 3.1 | -7.1 | 55.5* | 24.9
COc1ccc(Cl)cc1NC(=O)CN(C)C(=O)c1cc2c(s1)CCCC2 | 1.7 | 1.1 | 11.6* | / | 2.2
Cc1ccc(S(=O)(=O)Nc2ccc3c(c2)C(=O)N([C@H](C)CO)C[C@@H](C)[C@H](CN(C)S(=O)(=O)c2ccc(C)cc2)O3)cc1 | 1.6 | / | -1.3 | / | /
COc1cccc(S(=O)(=O)N2C[C@H](O)COC[C@H]3O[C@H](CC(=O)NCCCN4CCOCC4)CC[C@@H]32)c1 | -1.7 | / | -0.3 | / | /
